# Compounds with a hit are over-represented: about 11% of the library has one in this group of screens.
# Pf growth 48h = Primary qHTS for delayed death inhibitors of the malarial parasite plastid, 48 hour incubation. AID 504832, 2011. 5.9% of 310,000 active. Potency, µM (series often up to 28.7 µM), actives largely listed as inhibitors. P. falciparum luciferase growth in erythrocytes, 48 h
#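 Cell-based growth assay: transgenic P. falciparum expressing firefly luciferase, cultured in red cells within RPMI 1640 containing 0.5% w/v Albumax, 24 mM bicarbonate and gentamycin. A drop in luciferase activity indicates inhibition.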
# AMA1 RON2 block = qHTS for Inhibitors of AMA1-RON; Towards Development of Antimalarial Drug Lead: Primary Screen; AlphaScreen AMA1-biotinylated RON2 peptide binding; AID 720542, 2013; Potency, µM (highest dose often 58.2 µM), most hits filed as inhibitors; 0.2% of 360,000 active; further: nearly all actives have a fitted effect of over 45% in size
#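 AMA1 (3D7) with his tag at 25 nM final met compounds first, then biotinylated RON2 peptide at 25 nM; detection used donor plus acceptor beads, 10 µg/mL apiece, read by AlphaScreen after 30 min at room temperature.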
# Pf growth 96h = Primary qHTS for delayed death inhibitors of the malarial parasite plastid, 96 hour incubation; P. falciparum luciferase reporter growth, 96 h; Potency, µM (top dose mostly 28.7 µM), actives largely listed as inhibitors; 6.9% of 320,000 active; AID 504834, 2011
#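 Two-generation exposure (96 h) targets delayed-death phenotype. Reporter parasites carrying integrated firefly luciferase, in red cells at 2% hematocrit and 0.05% parasitemia final, kept at 37 C, 5% CO2; luminescence loss indicates inhibition.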
# HCV inh = qHTS Assay for Inhibitors of Hepatitis C Virus (HCV) | Potency, µM (top dose mostly 41.8 µM), hits mostly inhibitors | 3.4% of 340,000 active | Huh7.5.1 HCVcc-Cre infection, luciferase reporter, 44 h
#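 A cell-based infection assay in which seeded cells (1,000 per well) receive test compound after 4 h, are inoculated with HCVcc-Cre at approximately 0.5 moi, and are incubated 44 h before luminescence detection.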
# Numbers stand for hits; . = inactive; ? = inconclusive; / = not tested or not shown; [ ] = remark or other dose. The call rests on the fitted dose curve; in most records, active means well fitted curve in the direction sought with a large enough effect; inconclusive means small, poorly fitted or top-dose-only effect, or another doubt; inactive means no such curve, though single readings can be large; an effect the other way counts as inactive or inconclusive.
SMILES,Pf growth 48h,AMA1 RON2 block,Pf growth 96h,HCV inh
Cc1cc(NC(=O)CCN2CCCCC2)ccc1Br,.,.,2.6µM,.
O=C(NCCc1ccccc1)C1CCCN(S(=O)(=O)c2cnc[nH]2)C1 (stereo not given),/,.,.,.
COc1ccc(/C=N/NC(=O)Cc2csc(Nc3cccc(C(F)(F)F)c3)n2)cc1C,.,.,.,?
Cn1c(SCc2ccc(Br)cc2)nc2ccccc2c1=O,.,.,?,?
CCOC(=O)N1CCC(N2Cc3cccc(C(=O)Nc4ccc(N(CC)CC)cc4C)c3C2=O)CC1,?,.,0.738µM,.
COc1cc([N+](=O)[O-])ccc1NC(=O)Nc1cccnc1,?,.,.,.
CCOC(=O)c1c(C)nc(C)c2c(=O)oc3ccccc3c12,.,.,.,.
CC(C)(C)c1nc(CN2CCOCC2)cc(CN2CCOCC2)c1O,/,?,?,.
COc1cccc(/C=N/Nc2nc(Nc3ccccc3)nc(-n3nc(C)cc3C)n2)c1O,/,.,?,8.91µM
Cc1cc2c(c(=O)n1-c1ccccc1)C1O[C@](c3ccsc3)(Cc3cc(C#N)ccc31)O2,?,/,.[5.75 µM],/
COc1ccc(NS(=O)(=O)c2cc(NC(=O)c3ccc(C)o3)ccc2N2CCCCC2)cc1,9.3µM,.,?,?
Cc1ccsc1/C=N/NC(=S)NCc1ccccc1,2.94µM,.,.,?
Cc1cccc(OCC(=O)Nc2ccc(N3CCCC3)cc2)c1C,10µM,.,.,?
O=C(c1cc(-c2ccncc2)nc2ccc(Br)cc12)N1CCN(Cc2ccc3c(c2)OCO3)CC1,10µM,.,.,.
COc1ccccc1NS(=O)(=O)c1cccc(C(=O)OCC(=O)NC2CC2)c1,.,.,.,.
Cc1nccn1C(c1ccccc1)c1ccccc1,/,.,/,.
COC(=O)c1ccccc1NC(=O)c1noc2c1CCC2,3.3µM,.,1µM,?
Cc1nn(CC(=O)NCCc2ccc(Cl)cc2Cl)c(C)c1[N+](=O)[O-],12µM,.,?,?
CCCOc1ccc(-c2nc(C#N)c(N3CCN(CC)CC3)o2)cc1,?,.,10.4µM,.
CC(C)(C)n1nnnc1CN1CCC(NC(=O)NC2CCCCC2)CC1,.,.,.,.
CN(C)CCC=C1c2ccccc2C(C)(C)c2ccccc21,?,/,6.7µM,/
CCOC(=O)NC1(C(F)(F)F)NC(=O)N(c2ccc(F)cc2)C1=O (stereo not given),.,.,4.7µM,.
CCOC(=O)c1oc2ccccc2c1CN1CCCCC1,.,.,?,.
CNc1ccccc1C(C)(C)c1cc(-c2ccc(F)cc2)no1,?,.,8.3µM,4µM
Cc1ccc(NC(=O)C(C)OC(=O)COc2cccc(C(F)(F)F)c2)cc1 (stereo not given),.,.,.,.
SMILES,Pf growth 48h,AMA1 RON2 block,Pf growth 96h,HCV inh
Cc1cc(NC(=O)COc2ccccc2C(N)=O)no1,/,.,/,.
CCOc1ccccc1NC(=O)C1CCN(c2ccc(S(=O)(=O)N3CCCC3)cc2)CC1,4.65µM,.,.[5.75 µM],?
C=CCNC(=S)N/N=C/c1cn(C)c2ccccc12,8.28µM,.,?,35.5µM
CN(C)S(=O)(=O)c1ccc(C(=O)N2CCN(S(=O)(=O)c3cccs3)CC2)cc1,.,.,.,.
N#CC1=C(Nc2ccccc2Cl)SC2(CCCC2)NC1=O,/,.,/,/
Cc1ccc(C(O)c2ncc(-c3ccccc3C(F)(F)F)[nH]2)cc1F (stereo not given),/,.,/,/
CCOC(=O)C1(Cc2ccccc2C)CCCN(S(=O)(=O)c2cccnc2)C1 (stereo not given),9.3µM,.,10µM,.
C=CCn1c(SCC(=O)N2CCc3ccccc3C2)nc2ccccc2c1=O,?,.,.,?
O=C(CCCCCNC(=O)N1CCn2c1nc1ccccc12)NCCc1ccccc1,?,.,7.4µM,.
CC(C)C(=O)NC(c1ccc([N+](=O)[O-])cc1)c1c(O)ccc2ccccc12 (stereo not given),1.9µM,.,2.6µM,.
Cc1ccc(S(=O)(=O)/N=C(\CCl)N2CCOCC2)cc1,13µM,.,?,10µM
Cc1ccc(S(=O)(=O)N2CCOCC2)cc1C(=O)OCC(=O)NC1CCS(=O)(=O)C1 (stereo not given),.,.[11.6 µM],.,.
CC1CC(N(C(=O)c2ccccc2Cl)c2ccccc2)c2ccccc2N1 (stereo not given),?,.,11.7µM,.
Cc1onc(-c2ccccc2)c1C(=O)NNC(=S)NC(=O)c1ccc(Cl)cc1Cl,.,.,.,.
N#Cc1ccc(-c2ccc(OCC(=O)NCCCN3CCCC3=O)cc2)cc1,.,.,.,.
CC(=O)Oc1ccccc1N1C(=O)c2ccc(C(=O)O)cc2C1=O,.,.,.,.
Clc1cc(Cl)cc(C2=NCCC(c3ccccc3)O2)c1 (stereo not given),.,/,.,.[8.37 µM]
CN(c1ccccc1)S(=O)(=O)c1cccc(NC(=O)c2ccc(Cl)c([N+](=O)[O-])c2)c1,/,.[11.6 µM],/,11µM
CCc1nn(-c2cc(Cl)ccc2OC)c2c1C(=O)CCC2,.,.,?,14.1µM
CN(C)c1ccc(NC(=O)COC(=O)Cn2nnc3ccccc32)cc1,.,.,.,?
Cn1cc(S(=O)(=O)N2CCCC2)cc1C(=O)NCCc1ccccc1,.,.,2.6µM,?
O=C(NCc1ccc(Cl)cc1)c1ccc2c(=O)n(CC3CCCO3)c(=S)[nH]c2c1 (stereo not given),.,.,12µM,?
COc1ccc(-[n+]2c(C)cc(/C=C3\Sc4ccccc4N3C)cc2C)cc1,0.74µM,.,?,1.1µM
CCC(C)n1c(NC(=O)c2ccccc2)c(C#N)c2nc3ccccc3nc21 (stereo not given),3.7µM,.,2.94µM,?
CCN(C(=O)Cc1cccs1)c1nnc(-c2cc(OC)c(OC)c(OC)c2)s1,5.22µM,.,.,?
SMILES,Pf growth 48h,AMA1 RON2 block,Pf growth 96h,HCV inh
CCOc1ccc(NC(=O)CN(C)C(=O)c2ccccc2-n2cnnn2)cc1OCC,?,.,.,.
O=C(CN1CCC(n2nnc3cc(C(F)(F)F)ccc32)CC1)Nc1ccc2c(c1)OCCO2,11.7µM,.,.,?
COc1ccc(S(=O)(=O)N2CCCN(Cc3cccc(F)c3)CC2)cc1,.,.,12µM,.
Cc1ccccc1C(=O)NC1CCN(Cc2nnnn2Cc2ccccc2)CC1,.,.,.,.
COc1ccc(C2CC(c3cccs3)=NN2C(=S)Nc2ccccc2)cc1OC (stereo not given),6.6µM,.,9.3µM,.
O=C(Nc1ccc(Cl)cc1)Nc1ccccc1Sc1ncc([N+](=O)[O-])s1,2.6µM,.,.,.
CN1CCOCCOc2ccccc2OCCOCC1,/,.,/,.
COc1ccc(NC(=O)Cc2ccc(Cl)cc2)cc1NC(=O)c1ccco1,/,.,.,10µM
Cc1cc(C)cc(OCC(=O)Nc2ccc3c(c2)OCCO3)c1,.,.,.,.
CCN(CC)CCCNC(=O)CCn1nc(-c2ccccc2)ccc1=O,.,.,.,.

# Screens (PubChem)
